# Reference: PubChem BioAssay (Tox21)
# “And” between values parts separate entries of the source, which are not always exact repeats. Identical values can stand only once. Results filed as inconclusive are left out. Where a call stands in place of a potency, no number is given. The source made the active and inactive calls. Calls follow the shape of the full dose curve.
# Assay: qHTS assay for small molecule agonists of the p53 signaling pathway - cell viability (AID 651633); also: nearly all actives have a fitted effect of over 30% in size
# Settings: p53RE-bla HCT-116 viability, ATP luminescence, 16 h; series mostly up to 83.3 µM
# Method in brief: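 p53RE-bla cells were treated with compound for 16 hours at 37 C. Cytotoxicity was then measured as CellTiter-Glo luminescence after 30 min at room temperature.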
# Potency is read from the fitted curve at half-maximal effect.
row,Compound,Potency
1,CC1(C)S[C@@H]2[C@H](NC(=O)[C@H](N)c3ccc(O)cc3)C(=O)N2[C@H]1C(=O)O,inactive
2,CC(C)(C)c1ccc2c(S(=O)(=O)O)c(C(C)(C)C)ccc2c1,inactive
3,O=C1CCCCCCCCCCCCCC1,inactive
4,C[C@@H]1C(=O)NC2=Nc3cccc(Cl)c3CN21,inactive
5,C=C1C(CCl)(CCl)C2(Cl)C(Cl)C(Cl)C1(Cl)C2(Cl)Cl (stereo not given),10.6 µM (active) and 60.4 µM (active)
6,CN(C[C@@H](CC[N+]12CCC(C3CCCCC3)(CC1)CC2)c1ccc(Cl)c(Cl)c1)C(=O)c1cc(C(F)(F)F)cc(C(F)(F)F)c1,27.3 µM (active)
7,CCOc1ccc([N+](=O)[O-])cc1,62 µM (active)
8,Cc1cc(CC(C)CC(C)(C)C)n(O)c(=O)c1 (stereo not given) (tested in a mixture with another compound),29.8 µM (active)
9,O=C(Nc1ccccc1)c1cc(Cl)ccc1O,17.2 µM (active)
10,N[C@H](CO)C(=O)O,inactive
11,CC[C@@H](C)[C@H](N)C(=O)O,inactive
12,CC(C)c1ccc2sc3ccccc3c(=O)c2c1,inactive
13,CC(=O)N[C@@H](C=O)[C@H](O)[C@H](O)[C@@H](O)CO,inactive
14,COc1c(Br)cc(Br)c(C)c1Br,inactive
15,OCCCNc1ccccc1,inactive
16,Cc1ccc2nc(-c3ccc(N)cc3)sc2c1S(=O)(=O)O,inactive
17,NCc1cccc(C2CCN(C(=O)c3ccc(C#Cc4ccccc4F)o3)CC2)c1,61.1 µM (active)
18,CN[C@H](CC(C)C)C(=O)N[C@H]1C(=O)N[C@@H](CC(N)=O)C(=O)N[C@H]2C(=O)N[C@H]3C(=O)N[C@H](C(=O)N[C@@H](C(=O)O)c4cc(O)cc(O)c4-c4cc3ccc4O)[C@H](O)c3ccc(c(Cl)c3)Oc3cc2cc(c3O[C@@H]2O[C@H](CO)[C@@H](O)[C@H](O)[C@H]2O[C@H]2C[C@](C)(N)C(O)[C@H](C)O2)Oc2ccc(cc2Cl)[C@H]1O (stereo not given in full),inactive
19,O=C(Cn1cnnn1)N[C@@H]1C(=O)N2C(C(=O)O)=C(CSc3nncs3)CS[C@H]12,inactive
20,COc1cccc2c1[C@@H]1CN(CCCCn3c(=O)[nH]c4c(sc5ncc(-c6ccccc6)nc54)c3=O)C[C@@H]1CO2,29.8 µM (active)
21,Oc1ccc(Cl)cc1C1CCCC1,inactive
22,CCSCC,inactive
23,c1ccc2cc3c4ccccc4c4ccccc4c3cc2c1,inactive
24,Cc1cc(F)ccc1-c1cc(N2CC[C@@H](O)[C@H]2CO)ncc1N(C)C(=O)C(C)(C)c1cc(C(F)(F)F)cc(C(F)(F)F)c1,19 µM (active)
25,CC(CNC(=O)c1cccnc1)NC(=O)c1cccnc1 (stereo not given),inactive
